According to PubChem BioAssay AID1159580 (chemical genetic matrix, 2015):
“And” between values parts separate entries of the source, which are not always exact repeats. Identical values can stand only once. Out of some 5,500 compounds screened, about 2,000 (36%) were called active. Another 18% or so got no clear call; they are omitted. Rule as the data show it: active = normalized growth mostly below about 0.91 (no sharp cut-off); inconclusive = no clear call, values can overlap the other calls; inactive = mostly above about 0.92. The list shows a part of the results.

Test: chemical genetic growth profiling, strain panel (AID 1159580);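 also: tested at 20 µM; growth read once vehicle control cultures reached saturation at 30 °C; 1 = growth at the plate median or of vehicle wells; lower values mean less growth of the strain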
Conditions: S. cerevisiae deletion strains, growth OD

Measured: normalized growth

O=c1cc(-c2ccc(O)cc2)oc2cc(O[C@@H]3O[C@H](CO)[C@@H](O)[C@H](O)[C@H]3O[C@@H]3OC[C@](O)(CO)[C@H]3O)cc(O)c12
inactive: locus YAL013W, strain DEP1, stronger effect = lower value 1.01 | locus YAL021C, strain ccr4, stronger effect = lower value 0.998 | locus YAL026C, strain drs2, stronger effect = lower value 1 | locus YAL030W, strain snc1, stronger effect = lower value 1 | locus YBL061C, strain skt5, stronger effect = lower value 1.02 | locus YBR009C, strain hhf1, stronger effect = lower value 1.01 | locus YBR021W, strain FUR4, stronger effect = lower value 0.99 | locus YBR023C, strain chs3, stronger effect = lower value 1.01 | locus YBR171W, strain sec66, stronger effect = lower value 0.982 | locus YBR229C, strain ROT2, stronger effect = lower value 1.01 | locus YBR231C, strain swc5, stronger effect = lower value 1.01 | locus YBR279W, strain paf1, stronger effect = lower value 1.01 | locus YCL011C, strain gbp2, stronger effect = lower value 1.01 | locus YCL016C, strain dcc1, stronger effect = lower value 1 | locus YCL029C, strain bik1, stronger effect = lower value 0.985 | locus YCL061C, strain MRC1, stronger effect = lower value 1.01 | locus YCL069W, strain vba3, stronger effect = lower value 0.994 | locus YCR088W, strain abp1, stronger effect = lower value 0.998 | locus YDL005C, strain med2, stronger effect = lower value 1 | locus YDL035C, strain GPR1, stronger effect = lower value 1.01 | locus YDL040C, strain nat1, stronger effect = lower value 0.997 | locus YDL074C, strain BRE1, stronger effect = lower value 1.02 | locus YDL101C, strain DUN1, stronger effect = lower value 1.02 | locus YDL134C, strain PPH21, stronger effect = lower value 1.03 | locus YDL185W, strain tfp1, stronger effect = lower value 0.981 | locus YDL192W, strain arf1, stronger effect = lower value 0.998 | locus YDR001C, strain nth1, stronger effect = lower value 1 | locus YDR069C, strain doa4, stronger effect = lower value 1.01 | locus YDR101C, strain arx1, stronger effect = lower value 0.963 | locus YDR137W, strain rgp1, stronger effect = lower value 1.01 | locus YDR159W, strain sac3, stronger effect = lower value 1.01 | locus YDR162C, strain NBP2, stronger effect = lower value 1.03 | locus YDR195W, strain ref2 0.991 | locus YDR297W, strain sur2, stronger effect = lower value 1.01 | locus YDR318W, strain mcm21, stronger effect = lower value 1.01 | locus YDR334W, strain swr1, stronger effect = lower value 1.01 | locus YDR335W, strain msn5, stronger effect = lower value 1.01 | locus YDR388W, stronger effect = lower value 0.981 | locus YDR392W, strain spt3, stronger effect = lower value 1.01 | locus YDR502C, strain sam2, stronger effect = lower value 0.993 | locus YEL003W, strain gim4, stronger effect = lower value 1.01 | locus YEL037C, strain rad23, stronger effect = lower value 0.999 | locus YEL061C, strain CIN8 (second series), stronger effect = lower value 1 | locus YEL061C, strain CIN8, stronger effect = lower value 1.01 | locus YER015W, strain faa2, stronger effect = lower value 1.01 | locus YER016W, strain bim1, stronger effect = lower value 1.01 | locus YER110C, stronger effect = lower value 0.984 | locus YER111C, strain swi4, stronger effect = lower value 1 | locus YER155C, strain BEM2 (second series), stronger effect = lower value 1.02 | locus YER155C, strain BEM2, stronger effect = lower value 1.01 | locus YER167W, strain BCK2, stronger effect = lower value 1.01 | locus YFR010W, strain ubp6, stronger effect = lower value 1.02 | locus YGL078C, strain dbp3, stronger effect = lower value 0.997 | locus YGL086W, strain mad1, stronger effect = lower value 0.984 | locus YGL167C, strain pmr1, stronger effect = lower value 1.01 | locus YGL173C, strain kem1, stronger effect = lower value 1.02 | locus YGL227W, strain vid30, stronger effect = lower value 0.994 | locus YGL240W, strain doc1, stronger effect = lower value 1.01 | locus YGL248W, strain PDE1, stronger effect = lower value 1.05 | locus YGL253W, strain hxk2, stronger effect = lower value 0.998 | locus YGR135W, strain pre9, stronger effect = lower value 0.989 | locus YGR252W, strain gcn5, stronger effect = lower value 1.04 | locus YHR013C, strain ard1, stronger effect = lower value 0.988 | locus YHR027C, strain rpn1, stronger effect = lower value 1.01 | locus YHR030C, strain SLT2, stronger effect = lower value 1.01 and 0.992 | locus YHR079C, strain IRE1 (second series), stronger effect = lower value 0.982 | locus YHR079C, strain IRE1, stronger effect = lower value 0.983 | locus YHR094C, strain hxt1, stronger effect = lower value 0.984 | locus YHR129C, strain ARP1, stronger effect = lower value 1.01 | locus YHR142W, strain chs7, stronger effect = lower value 1.01 | locus YHR200W, strain rpn10, stronger effect = lower value 0.995 | locus YIL066C, strain RNR3, stronger effect = lower value 1.02 | locus YIL073C, strain SPO22, stronger effect = lower value 1.01 | locus YIL125W, strain kgd1, stronger effect = lower value 0.989 | locus YIR030C, strain dcg1, stronger effect = lower value 1 | locus YJL092W, strain hpr5, stronger effect = lower value 1 | locus YJL095W, strain BCK1 (second series), stronger effect = lower value 1.01 | locus YJL095W, strain BCK1, stronger effect = lower value 1.06 and 1.01 | locus YJL115W, strain asf1, stronger effect = lower value 0.99 | locus YJL129C, strain trk1, stronger effect = lower value 0.998 | locus YJL134W, strain LCB3, stronger effect = lower value 1.01 | locus YJL154C, strain vps35, stronger effect = lower value 1 | locus YJL164C, strain tpk1, stronger effect = lower value 1.02 | locus YJL166W, strain qcr8, stronger effect = lower value 1.01 | locus YJL168C, strain set2, stronger effect = lower value 0.994 | locus YJL187C, strain SWE1 (second series), stronger effect = lower value 1.02 | locus YJL187C, strain SWE1, stronger effect = lower value 1.01 | locus YJR043C, strain POL32, stronger effect = lower value 1.03 | locus YJR066W, strain TOR1, stronger effect = lower value 0.982
